Screening results deposited in PubChem BioAssay by National Center for Advancing Translational Sciences (NCATS).
This is a sample that favours compounds with a hit; in the whole collection about 19% have one here.
HT1080 IDH1KD tx – HT-1080 IDH1 knockdown cell toxicity (counter line). HT-1080 IDH1 knockdown viability, ATP luminescence, 48 h. Potency, µM (titrated, usually from 46.1 µM), inactives show at the top dose activity, negative = toxicity, most hits filed as cytotoxic. actives 2% (n = 360,000). AID 686971;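 note: potency is the fitted concentration of half-maximal effect; 0% = DMSO wells and -100% = cell-free medium wells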
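% activity derives from luminescence (CellTiter-Glo), normalised to DMSO and no-cell wells. HT-1080-IDH1KD cells, 750/well, had 48 h compound exposure at 37 °C.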
DT40 TDP1 no CPT – qHTS for Inhibitors of human tyrosyl-DNA phosphodiesterase 1 (TDP1): qHTS in cells in absence of CPT. AID 686978, 2013. Potency, µM (series often up to 46.2 µM), without a hit: at the top dose activity change, negative = growth inhibition, hits mostly inhibitors. DT40 Tdp1-/- hTDP1 cells, no CPT, ATP luminescence, 48 h. actives 15% (n = 420,000); note: potency is the fitted concentration of half-maximal effect; nearly all actives have a fitted effect of over 55% in size
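Growth of hTDP1-complemented DT40 Tdp1-knockout cells is measured by ATP luminescence after at least 48 hr compound exposure at 37 °C, with DMSO substituting for the 20 nM CPT used in the parallel screen.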
IL-1B inflam inh – blocks inflammasome-driven IL-1 beta release; actives 4.7% (n = 360,000); THP-1 LPS/ATP IL-1B secretion, AlphaLISA, 16 h; active compounds read low; activity change, % at 57.5 µM; in the data active = activity change below about -50%; inconclusive = mostly about -30% to -49%
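THP-1 cells pretreated 1 hr with compounds (up to 57.5 uM final), then stimulated with LPS (250 ng/mL final) plus ATP (1.25 mM final); secreted IL-1B measured by AlphaLISA after 16 hr, decreased signal indicating inhibition.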
ELG1 repair inh – blocks ELG1-dependent DNA repair in HEK293T cells | HEK293T ELG1-luciferase reporter, luminescence, 16 h; DNA damage induced by 5-fluorouridine | Potency, µM (highest dose often 46.1 µM), inactives show at the top dose activity change, negative = inhibition, hits mostly inhibitors | actives 2.3% (n = 330,000) | AID 504467; note: potency is the fitted concentration of half-maximal effect; nearly all actives have a fitted effect of over 55% in size
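Luminescence from the luciferase reporter, measured 30 min after ONE-Glo reagent at room temperature, was the read-out. Beforehand, 2,000 cells per well were exposed for 16 hr at 37 °C to 5-fluorouridine together with compound or vehicle.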
TDP1 cell CPT – growth inhibition of DT40 Tdp1-/-;hTDP1 cells with camptothecin (screen for TDP1 inhibitors). Potency, µM (highest dose often 46.2 µM), for inactives: at the top dose activity change, negative = growth inhibition, hits mostly inhibitors. chicken DT40 Tdp1-/-;hTDP1 cells + 20 nM CPT, ATP luminescence, 48 h. actives 12% (n = 420,000); note: potency is the fitted concentration of half-maximal effect; nearly all actives have a fitted effect of over 55% in size
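Chicken DT40 Tdp1-/- cells stably complemented with human TDP1 were seeded at 400 cells/well in medium containing 20 nM camptothecin, exposed to pin-transferred compounds, and grown at 37 °C for at least 48 hr. Viability was read as ATP luminescence.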
HT1080-NT tox – kills 2HG-producing HT-1080-NT fibrosarcoma cells | HT-1080-NT fibrosarcoma viability, CellTiter-Glo ATP luminescence, 48 h | Potency, µM (top dose mostly 46.1 µM), for the others: at the top dose activity, negative = less viability, hits mostly cytotoxic | actives 1.6% (n = 360,000) | AID 686970;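 note: NT is the 2HG producing partner of a matched IDH1 knockdown line; potency is the fitted concentration of half-maximal effect; 0% = DMSO-treated cells and -100% = media-only wells without cells; nearly all actives have a fitted effect of over 55% in size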
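A 48-hour cytotoxicity screen used HT-1080-NT cells plated 2 hours before compound delivery. ATP-based CellTiter-Glo luminescence measured viability, normalized to DMSO and no-cell controls.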
* hit, by the source's call; ? = inconclusive; . = not tested or not shown; [ ] = dose if it differs, or a comment. Unless noted, calls come from the whole dose curve; as a rule, active = well fitted curve in the direction sought with a large enough effect; inconclusive = small, poorly fitted or top-dose-only effect, or another doubt; inactive = no such curve, though single readings can be large; an effect the other way counts as inactive or inconclusive. Unless noted, % is set by controls: 0 for no effect and ±100 for the full control effect.

SMILES | HT1080 IDH1KD tx | DT40 TDP1 no CPT | IL-1B inflam inh | ELG1 repair inh | TDP1 cell CPT | HT1080-NT tox
CCN(CC)c1ncnc2c1cnn2-c1cc(Cl)ccc1C | . | 21µM* | . | . | 21µM* | .
CC1=NN(c2ccccc2)C(=O)C1c1ccccc1 (centres undefined) | -2% | -12% | -12 | -10% | 2% | -5%
CN(C)c1ccc(/C=C/c2c[n+](C)cc3ccccc23)cc1 | . | 0.28µM* | . | . | 0.35µM* | .
O=C(Nc1ccc2oc(-c3cccc4c(Br)cccc34)nc2c1)c1ccc(F)cc1 | . | 10µM* | . | . | ? | .
NC(=O)CSc1nc2cc3c(cc2c(=O)n1CCCCCC(=O)NCc1ccc2c(c1)OCO2)OCO3 | . | -23% | . | . | 10% | .
C[C@@H]1CN([C@@H](C)CO)S(=O)(=O)c2ccc(C#CC3CCCCC3)cc2O[C@@H]1CN(C)Cc1cccnc1 | ? | 5.2µM* | -66* | . | 15µM* | ?
CC1CC(C)CN(CCOc2ccc(Cl)cc2Cl)C1 (centres undefined) | -4% | ? | -68* | ? | ? | 1%
O=C(Oc1ccc(Oc2ccccc2)cc1)N1CCC(O)CC1 | -3% | ? | -25 | ? | -18% | -12%
COc1ccc(Oc2ncc3nc(-c4ccccc4)c(=O)n(CCC#N)c3n2)cc1 | . | ? | . | . | 18% | .
COc1ccc(CCC(=O)NCC23CC4CC(CC(C4)C2)C3)cc1 | 8% | -16% | 5 | -2% | -27% | 0%
c1ccc(Nc2c3c(nc4ccccc24)CCC3)cc1 | ? | 15µM* | -13 | ? | 5.2µM* | -8%
Cc1cc(C(=O)CN2C(=O)C(=O)N(Cc3ccccc3)C2=O)c(C)n1CC1COc2ccccc2O1 (centres undefined) | -14% | 18µM* | -7 | 6.5µM* | -27% | 5%
O=C(Oc1ccnc2cc(Cl)ccc12)N1CCCCCC1 | -13% | 23µM* | ? | ? | ? | -20%
C[C@@H]1CN([C@@H](C)CO)C(=O)CCCn2nncc2CO[C@H]1CN(C)S(=O)(=O)c1ccc(-c2ccccc2)cc1 | -8% | -54% | 11 | . | ? | 8%
Cc1ccc(C(=O)NCC(c2ccco2)N2CCc3ccccc3C2)cc1C (centres undefined) | 0% | 21µM* | 0 | -12% | 18µM* | 4%
COc1cccc(CNc2nc(NCC3CC3)nc3ccsc23)c1OC | 12µM* | 15µM* | -101* | . | 9.2µM* | 23µM*
COc1ccc(C[C@H]2CN3C(=NC[C@H]3Cc3ccccc3)N2CCNC(=O)c2ccc(C)c(Br)c2)cc1 | ? | 15µM* | -52* | -1% | 21µM* | -21%
CC1(C(=O)Nc2ccccc2)CCN1C(=O)C1(c2ccc(Cl)cc2)CC1 (centres undefined) | 0% | 3.7µM* | 14 | . | ? | -1%
O=C1c2ccccc2C(c2nnnn2Cc2ccccc2)N1Cc1ccco1 (centres undefined) | 13% | -28% | 9 | . | -3% | 18%
COc1ccc(OC)c(S(=O)(=O)N2c3cc(F)ccc3CCC2C)c1 (centres undefined) | -10% | ? | 8 | . | 7.3µM* | -21%
COc1ccc(Br)cc1CN1CCC(N2CCCC2)CC1 | -15% | ? | -67* | -3% | ? | -3%
COCCNC(=O)c1c(NC(=O)c2cc(=O)c3cc(Cl)ccc3o2)sc2c1CCCC2 | . | -23% | . | . | -9% | .
CCOC(=O)c1cnc(-c2ccccc2)nc1Oc1ccc(Cl)cc1 | 0% | ? | 23 | -2% | -8% | -3%
Clc1ccc(-c2csc(N/N=C\c3cccnc3)n2)cc1 | -10% | 15µM* | -7 | 0% | ? | -1%
COc1ccc(C=C2C(=O)c3ccccc3C2=O)cc1O | -1% | 0% | 5 | 15% | 0% | 3%
SMILES | HT1080 IDH1KD tx | DT40 TDP1 no CPT | IL-1B inflam inh | ELG1 repair inh | TDP1 cell CPT | HT1080-NT tox
C[C@]12C(=O)N(c3ccc(C(F)(F)F)cc3)C(=O)N1[C@@H]1c3ccccc3OC[C@@H]1[C@H]2c1ccccc1 | 0% | ? | -9 | 19% | 23µM* | 0%
CCCOc1ccc(/C=N/Nc2ccc(C(=O)O)cc2)c(OCCC)c1 | ? | -21% | ? | ? | ? | -21%
O=C(/C=C/c1cccs1)Nc1ccc(Br)cn1 | 0.18µM* | 0.33µM* | 78 | ? | 0.26µM* | 0.12µM*
COc1ccccc1NS(=O)(=O)c1ccc(C)c(NC(=O)c2c(C)noc2C)c1 | 0% | ? | -11 | 28% | -14% | -7%
CC(NC(=O)C1CCOCC1)c1nnc2n1CCN(Cc1ccc3cccnc3c1)CC2 (centres undefined) | . | -4% | . | . | 4% | .
C/C(=N/NC(=O)c1ccccn1)c1ccncc1 | 10% | -5% | -6 | ? | -6% | 6%
O=C(c1ccc2c(c1)N(Cc1ccc(F)cc1)C(=O)c1ccccc1S2(=O)=O)N1CCCC1 | . | 16µM* | . | . | 23µM* | .
O=C(CC(O)c1ccccc1)Nc1ccccn1 (centres undefined) | 15% | -9% | 0 | . | -9% | 3%
O=C(Cc1nc2ccccc2[nH]1)c1ccc(Br)cc1 | -6% | ? | -60* | ? | ? | 0%
CC1CCCCN1C(=O)CSc1nc(C2CC2)nc2ccccc12 (centres undefined) | ? | ? | -77* | -23% | ? | -28%
Nc1ccc(NC(=O)c2ccccc2)c2c1C(=O)c1ccccc1C2=O | -4% | 16µM* | 18 | -6% | 13µM* | -3%
